Measured values published in PubChem BioAssay (EPA / NIEHS).
“And” between values parts separate entries of the source, which are not always exact repeats. Equal values may be shown once. A structure can be active in one record and inactive in another. The source made the active and inactive calls. How the source made its calls: active means hit-call score of the fitted dose curve at least 0.9, where 1 is the maximum; inactive means score below 0.9.

Assays:
[1] = BSK_CASM3C_SRB: Viability Assessment in the BioMAP Diversity Plus: CASM3C Assay (AID 2283050); settings: primary human coronary artery smooth muscle cells;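 further: total protein by SRB staining as cytotoxicity measure in parallel cultures; cells exposed to compound for 24 h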
[2] = read-out: Thrombomodulin, THBD (gene 7056); experiment: BSK_CASM3C_Thrombomodulin: BioMAP Diversity Plus: CASM3C Assay for Thrombomodulin Biomarker Activity (AID 2283051); settings: primary human coronary artery smooth muscle cells; actives raise or lower the signal;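 further: thrombomodulin protein level measured by ELISA 24 h after dosing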
[3] = read-out: Tissue Factor, F3 (gene 2152); experiment: BSK_CASM3C_TissueFactor: BioMAP Diversity Plus: CASM3C Assay for Tissue Factor Biomarker Activity (AID 2283052); settings: primary human coronary artery smooth muscle cells; actives raise or lower the signal;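 further: cell surface tissue factor protein level read by ELISA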
[4] = read-out: Interferon-gamma inducible Protein 10 (IP10), CXCL10 (gene 3627); experiment: BSK_hDFCGF_IP10: BioMAP Diversity Plus: hDFCGF Assay for Interferon-gamma inducible Protein 10 (IP10) Biomarker Activity (AID 2283053); settings: primary human foreskin fibroblasts; actives raise or lower the signal
Procedure, shortened: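 IP-10 levels, quantified by ELISA, are taken from human foreskin fibroblast cultures 24 h after chemical treatment, with DMSO serving as negative control and baseline for bidirectional analysis.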

[5] = read-out: Urokinase-type plasminogen activator receptor (uPAR), PLAUR (gene 5329); experiment: BSK_CASM3C_uPAR: BioMAP Diversity Plus: CASM3C Assay for Urokinase-type plasminogen activator receptor (uPAR) Biomarker Activity (AID 2283054); settings: primary human coronary artery smooth muscle cells; actives raise or lower the signal;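 further: cell-surface uPAR protein level quantified by ELISA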
[6] = read-out: Vascular cell adhesion molecule 1 (VCAM1), VCAM1 (gene 7412); experiment: BSK_CASM3C_VCAM1: BioMAP Diversity Plus: CASM3C Assay for Vascular cell adhesion molecule 1 (VCAM1) Biomarker Activity (AID 2283055); settings: primary human coronary artery smooth muscle cells; actives raise or lower the signal;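 further: VCAM-1 protein level quantified by ELISA on the cells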
[7] = read-out: Collagen III, COL3A1 (gene 1281); experiment: BSK_hDFCGF_CollagenIII: BioMAP Diversity Plus: hDFCGF Assay for Collagen III Biomarker Activity (AID 2283056); settings: primary human foreskin fibroblasts; actives raise or lower the signal
Procedure, shortened: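 Human foreskin primary fibroblasts were exposed to test chemicals for 24 h, after which collagen III was quantified by ELISA. Activity was fitted bidirectionally against DMSO as negative control and baseline.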

[8] = read-out: Epidermal growth factor receptor (EGFR), EGFR (gene 1956); experiment: BSK_hDFCGF_EGFR: BioMAP Diversity Plus: hDFCGF Assay for Epidermal growth factor receptor (EGFR) Biomarker Activity (AID 2283057); settings: primary human foreskin fibroblasts; actives raise or lower the signal
Procedure, shortened: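 Measured by ELISA: EGFR levels on primary human foreskin fibroblasts 24 h after chemical treatment, analysed relative to DMSO with bidirectional fitting.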

[9] = read-out: Interleukin-8 (IL8), CXCL8 (gene 3576); experiment: BSK_hDFCGF_IL8: BioMAP Diversity Plus: hDFCGF Assay for Interleukin-8 (IL8) Biomarker Activity (AID 2283058); settings: primary human foreskin fibroblasts; actives raise or lower the signal
Procedure, shortened: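 hDFCGF human dermal fibroblasts; 24 h chemical exposure; IL-8 by ELISA; bidirectional curve fit vs DMSO baseline; gain or loss of signal scored.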

[10] = BSK_hDFCGF_Proliferation: Cell Proliferation Assessment in the BioMAP Diversity Plus: hDFCGF Assay (AID 2283059); settings: primary human foreskin fibroblasts;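 further: curves fitted for both rise and fall of signal versus DMSO baseline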
Procedure, shortened: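 Primary human foreskin fibroblasts, sub-confluent; […]; 10% TCA fix, 0.1% SRB stain, A560 total protein. Gain/loss fitted bidirectionally vs DMSO control.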

Measured: AC50

C#CCOS(=O)OC1CCCCC1Oc1ccc(C(C)(C)C)cc1 (stereo not given)
active: [1] 20 µM | [2] 5.22 µM | [4] 7.97 µM | [5] 11.2 µM | [7] 1.27 µM | [9] 15.3 µM | [10] 2.73 µM
inactive: [3] | [6] | [8]

O=C(Nc1ccccc1)Nc1ccnc(Cl)c1
inactive: [1] | [2] | [3] | [4] | [5] | [6] | [7] | [9] | [10]
active: [8] 0.148 µM

COP(=S)(OC)Oc1nc(Cl)c(Cl)cc1Cl
active: [2] 16.1 µM | [4] 25.4 µM | [7] 20 µM | [10] 28.2 µM
inactive: [1] | [3] | [5] | [6] | [8] | [9]

CON(C)C(=O)Nc1ccc(Cl)c(Cl)c1
inactive: [1] | [2] | [3] | [4] | [5] | [6] | [7] | [8] | [9] | [10]

COC(=O)c1ccccc1C(=O)OC
inactive: [1] | [2] | [3] | [4] | [5] | [6] | [7] | [8] | [9] | [10]

COC(=O)C=C(C)OP(=O)(OC)OC
inactive: [1] | [2] | [3] | [4] | [5] | [6] | [7] | [8] | [9] | [10]

Cc1c(F)c(F)c(COC(=O)C2C(/C=C(\Cl)C(F)(F)F)C2(C)C)c(F)c1F (stereo not given)
inactive: [1] | [3] | [4] | [5] | [6] | [7] | [8] | [9]
active: [2] 14 µM | [10] 10.8 µM

O=C(O)COc1nc(Cl)c(Cl)cc1Cl
inactive: [1] | [2] | [3] | [4] | [5] | [6] | [7] | [8] | [9] | [10]

COC(=O)C(C)Oc1ccc(Oc2ccc(Cl)cc2Cl)cc1 (stereo not given)
inactive: [1] | [2] | [3] | [4] | [5] | [6] | [7] | [8] | [9] | [10]
active: [10] 29.5 µM and 36.7 µM

COP(N)(=O)SC (stereo not given)
inactive: [1] | [2] | [3] | [4] | [5] | [6] | [7] | [8] | [9] | [10]

CCOC(=O)C(Cl)Cc1cc(-n2nc(C)n(C(F)F)c2=O)c(F)cc1Cl (stereo not given)
inactive: [1] | [2] | [3] | [4] | [5] | [6] | [7] | [8] | [9] | [10]

COC(=O)N(OC)c1ccccc1COc1ccn(-c2ccc(Cl)cc2)n1
active: [2] 31.2 µM | [6] 11.7 µM | [7] 0.8 µM | [9] 5.63 µM | [10] 1.84 µM
inactive: [1] | [3] | [4] | [5] | [8]

CCCC1COC(Cn2cncn2)(c2ccc(Cl)cc2Cl)O1 (stereo not given)
active: [2] 7.5 µM | [10] 4.49 µM
inactive: [1] | [3] | [4] | [5] | [6] | [7] | [8] | [9]

COc1nc(C)nc(NC(=O)NS(=O)(=O)c2ccccc2Cl)n1
inactive: [1] | [2] | [3] | [4] | [5] | [6] | [7] | [8] | [9] | [10]

CCCCC(CC)COC(=O)c1ccccc1C(=O)OCC(CC)CCCC (stereo not given)
inactive: [1] | [2] | [3] | [5] | [6] | [7] | [8] | [9]
active: [4] 16.6 µM | [10] 4.85 µM

CCNc1nc(Cl)nc(NCC)n1
inactive: [1] | [2] | [3] | [4] | [5] | [6] | [7] | [8] | [9] | [10]

CCON=C(CC)C1=C(O)CC(c2c(C)cc(C)cc2C)CC1=O (stereo not given)
inactive: [1] | [2] | [3] | [4] | [5] | [6] | [7] | [8] | [9] | [10]

CCc1nn(C)c(C(=O)NCc2ccc(C(C)(C)C)cc2)c1Cl
inactive: [1] | [3] | [5] | [6] | [8]
active: [2] 13.2 µM | [4] 28.8 µM | [7] 20 µM | [9] 35.4 µM | [10] 20 µM

C=CCC1=C(C)[C@@H](OC(=O)[C@@H]2[C@@H](C=C(C)C)C2(C)C)CC1=O
active: [4] 32.6 µM | [7] 30.9 µM | [8] 32.4 µM | [10] 33.1 µM
inactive: [1] | [2] | [3] | [5] | [6]

CNC(=O)ON=CC(C)(C)SC
inactive: [1] | [2] | [3] | [6] | [7] | [8] | [9] | [10]
active: [4] 5.4 µM | [5] 0.148 µM

CC(C)(C)c1ccc(CSc2cnn(C(C)(C)C)c(=O)c2Cl)cc1
active: [2] 31.8 µM | [7] 12.9 µM | [10] 4.68 µM
inactive: [1] | [3] | [4] | [5] | [6] | [8] | [9]

CCOC(=O)CC(SP(=S)(OC)OC)C(=O)OCC (stereo not given)
inactive: [1] | [2] | [3] | [4] | [5] | [6] | [7] | [8] | [9] | [10]

C=CC1(C)OC(=O)N(c2cc(Cl)cc(Cl)c2)C1=O (stereo not given)
inactive: [1] | [2] | [3] | [4] | [5] | [6] | [7] | [8] | [9] | [10]

COc1ccc(C(c2ccc(OC)cc2)C(Cl)(Cl)Cl)cc1
inactive: [3] | [5] | [6] | [7] | [8] | [9]
active: [1] 18.4 µM | [2] 13.1 µM | [4] 20 µM | [10] 6.21 µM

COc1nc(NC(C)C)nc(NC(C)C)n1
inactive: [1] | [2] | [3] | [4] | [5] | [6] | [7] | [8] | [9] | [10]

CCOc1cc(Oc2ccc(C(F)(F)F)cc2Cl)ccc1[N+](=O)[O-]
inactive: [1] | [2] | [3] | [5] | [6] | [9]
active: [4] 6.48 µM | [7] 12.9 µM | [8] 14.2 µM | [10] 10.6 µM

Cc1ccc(-c2c(Cl)nc(C#N)n2S(=O)(=O)N(C)C)cc1
inactive: [1] | [2] | [3] | [5] | [6] | [8] | [9]
active: [4] 6.3 µM | [7] 13.9 µM | [10] 17 µM
